Assay results from PubChem BioAssay (NCATS).
Inconclusive results are not listed. Activity calls are given as the source filed them. Calls come from the whole dose curve; as a rule, active = well fitted curve in the direction sought with a large enough effect; inconclusive = small, poorly fitted or top-dose-only effect, or another doubt; inactive = no such curve, though single readings can be large; an effect the other way counts as inactive or inconclusive.

What was measured:
[1] = HPAF-II 24hr Apoptosis Induction qHTS against the NCATS CANVASS Library (AID 1347356)
Procedure, shortened: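 Cells seeded at 500 per well, then compounds pin-transferred in an 11-point concentration series. After 24 hours at 37 degrees C, Caspase-Glo 3/7 was added and luminescence measured following 15 min at room temperature.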

[2] = HEK293 18hr Apoptosis Induction qHTS against the NCATS CANVASS Library (AID 1347357)
Procedure, shortened: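 HEK293 cells (500/well, DMEM + 10% FBS) treated with an 11-point series for 18 h at 37 degrees C. Caspase-3/7 activity read by Caspase-Glo luminescence after 15 min at room temperature.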

[3] = HEK293 24hr Apoptosis Induction qHTS against the NCATS CANVASS Library (AID 1347359)
Procedure, shortened: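 HEK293 cells, 500 per well, exposed to an 11-point compound series for 24 hours at 37 degrees C. Caspase 3/7 activity read by Caspase-Glo luminescence (DEVD substrate) after 15 min at room temperature.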

[4] = HPAF-II 18hr Apoptosis Induction qHTS against the NCATS CANVASS Library (AID 1347360)
Procedure, shortened: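 HPAF-II cells at 500/well were exposed for 18 h at 37 C to an 11-point compound series. Caspase-3/7 activity was read by Caspase-Glo luminescence after 15 min at RT.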

[5] = tested on: NAD(P)H diaphorase (Clostridium kluyveri); experiment: Diaphorse counterscreen qHTS: Assay Interference Panel against the NCATS CANVASS Library (AID 1347362)
Procedure, shortened: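 Clostridium kluyveri diaphorase in PBS + 0.01% Tween-20 preincubated 15 min with compounds. Resazurin and NADH then added for 5 min at room temperature in the dark; resorufin fluorescence read (ex 525, em 598).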

[6] = biological target: Luciferin 4-monooxygenase (Photinus pyralis) (UniProt P08659); experiment: Firefly luciferase counterscreen qHTS: Assay Interference Panel against the NCATS CANVASS Library (AID 1347363); note: series mostly up to about 57 µM
Sequence of Luciferin 4-monooxygenase (Photinus pyralis) (P08659 whole entry, looked up): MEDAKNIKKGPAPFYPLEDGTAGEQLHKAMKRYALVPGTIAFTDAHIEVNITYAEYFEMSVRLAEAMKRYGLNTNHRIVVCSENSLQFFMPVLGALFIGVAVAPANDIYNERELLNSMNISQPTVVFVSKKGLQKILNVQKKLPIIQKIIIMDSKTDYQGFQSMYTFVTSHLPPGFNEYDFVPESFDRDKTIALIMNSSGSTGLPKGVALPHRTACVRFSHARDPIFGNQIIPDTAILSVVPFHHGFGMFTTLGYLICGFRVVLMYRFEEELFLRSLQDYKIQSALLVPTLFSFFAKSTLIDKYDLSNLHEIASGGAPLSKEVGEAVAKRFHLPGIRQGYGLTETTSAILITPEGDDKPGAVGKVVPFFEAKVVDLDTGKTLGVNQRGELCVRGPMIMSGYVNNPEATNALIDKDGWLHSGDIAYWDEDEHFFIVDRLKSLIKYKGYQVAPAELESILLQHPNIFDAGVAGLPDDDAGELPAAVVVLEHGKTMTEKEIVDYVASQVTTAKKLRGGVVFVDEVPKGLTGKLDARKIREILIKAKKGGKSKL
Procedure, shortened: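 Purified P. pyralis luciferase (0.04 ug/mL, 4x reagent) added to Tris-acetate buffer with 0.013 mM D-luciferin, 0.013 mM ATP and 13.3 mM Mg-acetate; compounds preincubated 15 min, then luminescence read after 5 min, RT.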

[7] = KB-3-1 Cancer Cell Toxicity qHTS against the NCATS CANVASS Library (AID 1347366); note: nearly all actives have a fitted effect of over 75% in size
Procedure, shortened: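 KB-3-1 cells (500/well) in DMEM with 10% FBS were exposed to compounds for 72 h at 37C. Viability was read by CellTiter-Glo luminescence.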

[8] = qHTS for ATAD5 Agonist screened against the NCATS CANVASS Library (AID 1347367);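 note: luciferase reporter driven by ATAD5 which rises upon DNA damage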
Procedure, shortened: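 Luciferase reporter under ATAD5 control, stably integrated in HEK293T cells (2000/well). Compounds (11 points) incubated 16 h at 37C; viability read first by CellTiter-Fluor, then luminescence reporting ATAD5 activation. MMS positive control.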

[9] = G06 Cancer Cell Toxicity qHTS against the NCATS CANVASS Library (AID 1347368); note: nearly all actives have a fitted effect of over 60% in size
Procedure, shortened: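 Cells were plated at 500 per well, then compounds were added over an 11-point range. After 72 hr at 37C, CellTiterGlo was added and luminescence measured as ATP content.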

[10] = MCF7 Cancer Cell Toxicity qHTS against the NCATS CANVASS Library (AID 1347369)
Procedure, shortened: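 MCF7 cells (500/well) were exposed 72 h at 37 °C to compounds in an 11-point series. Viability was read as ATP content by CellTiterGlo luminescence.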

[11] = qHTS for ATAD5 Antagonist screened against the NCATS CANVASS Library (AID 1347370);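 note: HEK293T cells carrying an ATAD5 luciferase reporter co-treated with 10 µM 5-fluorouridine; series mostly up to about 46 µM; nearly all actives have a fitted effect of over 65% in size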
Procedure, shortened: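 Compounds (11-point) co-dosed with 10 µM 5-FUrd for 16 h at 37 °C onto HEK293T-ATAD5 luciferase reporter cells. Viability measured by CellTiter-Fluor fluorescence, then ATAD5 reporter signal by luminescence.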

[12] = J3T Cancer Cell Toxicity qHTS against the NCATS CANVASS Library (AID 1347371);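 note: J3T is a canine glioma cancer cell line seeded at 500 cells per well; series mostly up to about 46 µM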
Procedure, shortened: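 Luminescence from CellTiterGlo, reporting cellular ATP, serves as the viability measure after 72 hr compound treatment of J3T canine glioma cells seeded at 500 cells/well.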

[13] = biological target: Nuclear receptor subfamily 1 group I member 3 (Homo sapiens) (UniProt Q14994); experiment: qHTS for Constitutive Androstane Receptor (CAR) Antagonist screened against the NCATS CANVASS Library (AID 1347372);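 note: cells stimulated with 50 nM CITCO agonist so inhibition reflects antagonism; luciferase from CYP2B6 promoter reporter driven by hCAR in HepG2 cells; series mostly up to about 46 µM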
Sequence of Nuclear receptor subfamily 1 group I member 3 (Homo sapiens) (Q14994 whole entry, looked up): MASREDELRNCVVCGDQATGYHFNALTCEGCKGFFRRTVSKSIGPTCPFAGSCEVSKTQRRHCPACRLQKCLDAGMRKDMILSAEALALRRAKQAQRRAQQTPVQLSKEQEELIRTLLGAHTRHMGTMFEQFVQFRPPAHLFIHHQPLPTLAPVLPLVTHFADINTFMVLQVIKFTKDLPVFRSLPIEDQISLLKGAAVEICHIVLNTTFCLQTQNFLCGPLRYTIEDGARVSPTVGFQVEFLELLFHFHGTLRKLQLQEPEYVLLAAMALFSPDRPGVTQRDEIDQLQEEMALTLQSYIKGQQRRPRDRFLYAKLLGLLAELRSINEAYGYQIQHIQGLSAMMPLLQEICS
Procedure, shortened: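 Luminescence readout (ONE-Glo, 30 min RT) of CYP2B6-2.2kb reporter in HepG2-hCAR cells after 24hr, 37C treatment with compound against 50 nM CITCO; CellTiter-Fluor viability read beforehand.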

[14] = biological target: Nuclear receptor subfamily 1 group I member 3 (Homo sapiens) (UniProt Q14994); experiment: qHTS for Constitutive Androstane Receptor (CAR) Agonist screened against the NCATS CANVASS Library (AID 1347373);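 note: every well also contained 1.5 µM PK11195 alongside the test compound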
Procedure, shortened: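 Cells were plated and allowed to attach for 4hr, then dosed with compound in an 11-point series alongside 1.5uM PK11195. After 24hr at 37C, viability was measured fluorometrically and CAR-driven CYP2B6 reporter luminescence was recorded.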

[15] = 10-beta competent E. coli microbial cell viability qHTS against the NCATS CANVASS Library (AID 1347376); note: series mostly up to about 46 µM
Procedure, shortened: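 Bacterial suspension diluted to 0.2 OD was dosed with compounds, 11-point series, then held overnight at 37C. BacTiter-Glo reagent was added, and after 20 min at room temperature ATP-dependent luminescence was measured.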

[16] = qHTS for H2AX Agonists against the NCATS CANVASS Library (AID 1347378)
Procedure, shortened: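 CHO-K1 cells (1000/well, overnight at 37C) exposed to compounds at several concentrations for 3 hr at 37C, 0.76% DMSO final. Lysates read by TR-FRET (phospho-H2AX S139 Eu-cryptate antibody / H2AX-d2 antibody) after 24 hr at room temperature; 665/615 nm ratio.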

[17] = qHTS for Inflammasome Signaling Inhibitors: IL-1-beta AlphaLISA screen against the NCATS CANVASS Library (AID 1347379);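 note: human THP-1 cells primed with LPS then triggered with ATP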
Procedure, shortened: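 Secreted IL-1B from human THP-1 cells quantified by AlphaLISA 16 hr after compound addition (final up to 57.5 uM). A 1 hr compound pretreatment preceded inflammasome activation with 250 ng/mL LPS plus 1.25 mM ATP (final).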

[18] = Inflammasome Signaling qHTS Counterscreen: IL-1-beta AlphaLISA counterscreen against the NCATS CANVASS Library (AID 1347381);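 note: cell-free check with purified IL-1β in medium and no THP-1 cells; series mostly up to about 57 µM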
Procedure, shortened: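 Purified IL-1-beta (4 pg/well) + compound, 11-pt conc. series; acceptor beads 6 ug/mL + biotin-Ab 0.6 nM final, 1 h RT; SA-donor 24 ug/ml final, 30 min dark RT; read ex 680/em 615.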

[19] = Cytotoxicity qHTS for assessment of Hepg2 cells membrane integrity screened against the NCATS CANVASS Library (AID 1347387)
Procedure, shortened: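 Cells were seeded at 2000 per well and left overnight to attach. Compounds were pin-transferred to give 0.59 nM - 46 uM in an 11-point series and incubated 5 hr at 37C. CytoTox-ONE reagent was added and, after 10 min at room temperature, fluorescence (ex 560, em 590 nm) was read.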

[20] = Viability qHTS for inhibitors of the SERCaMP assay screened against the NCATS CANVASS Library (AID 1347400); note: series mostly up to about 92 µM; nearly all actives have a fitted effect of over 70% in size
Procedure, shortened: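 Seed SH-SY5Y-GLuc SERCaMP MJH297 cells at 1000 per well, incubate 4 h, add compounds across an 11-point range, incubate 48 h at 37C, then add CellTiter-Glo and read luminescence.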

Measured: Potency

CC1(C)CC[C@]2(CO)CC[C@]3(C)C(=CCC4[C@@]5(C)CC[C@H](O)C(C)(C)C5CC[C@]43C)C2C1 (stereo partly drawn)
inactive: [1] | [2] | [3] | [4] | [5] | [6] | [7] | [8] | [9] | [10] | [11] | [12] | [13] | [14] | [15] | [16] | [17] | [18] | [19] | [20]

COc1ccc([C@@H]2c3cc4c(cc3C(=O)C(C)C2C)OCO4)cc1OC (stereo partly drawn)
inactive: [1] | [2] | [3] | [4] | [5] | [6] | [7] | [8] | [9] | [10] | [12] | [13] | [15] | [16] | [17] | [18] | [19] | [20]

C=C[C@]1(C)CC[C@@H]([C@H](C)C(=O)CC=C(C)C)O1
inactive: [1] | [2] | [3] | [4] | [5] | [6] | [7] | [8] | [9] | [10] | [11] | [12] | [13] | [14] | [15] | [16] | [17] | [18] | [19] | [20]

CN1C(=O)C(=O)N2C(=C[C@]3(c4c[nH]c5ccccc45)c4ccccc4N[C@H]23)C1=O
inactive: [1] | [2] | [3] | [4] | [5] | [6] | [7] | [8] | [9] | [10] | [11] | [12] | [13] | [14] | [15] | [16] | [17] | [18] | [19] | [20]

CC(C)=CCCC(C)(O)[C@H]1CC=C(C)C(O)C1 (stereo partly drawn)
inactive: [1] | [2] | [3] | [4] | [5] | [6] | [7] | [8] | [9] | [10] | [11] | [12] | [13] | [14] | [15] | [16] | [17] | [18] | [19] | [20]
